Bioassay records as filed in PubChem BioAssay.
Shown are actives, neighbours in structure and some others; about 18% of the full set was active somewhere.
KAT2A inh = qHTS Assay for Inhibitors of GCN5L2. Histone acetyltransferase KAT2A (Homo sapiens), Q92830. GCN5L2 HAT assay, ThioGlo1 CoA-SH fluorescence. Potency, µM (titrated, usually from 58.9 µM), usual class: inhibitors. 390,000 compounds, 0.21% hits
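qHTS, 1536-well. 20nM enzyme, pH 7.5 HEPES/EDTA/Tween-20 buffer; 15 min compound preinc., RT. Start: 75uM H3(1-25), 70uM AcCoA, 50uM ThioGlo1. Read Ex340/Em540 at t=0 (autofluorescence flag) and t=20 min.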
TDP1 cell CPT = qHTS for Inhibitors of human tyrosyl-DNA phosphodiesterase 1 (TDP1): qHTS in cells in presence of CPT; chicken DT40 Tdp1-/-;hTDP1 cells + 20 nM CPT, ATP luminescence, 48 h; Potency, µM (titrated, usually from 46.2 µM), actives largely listed as inhibitors; 420,000 compounds, 12% hits; note: nearly all actives have a fitted effect of over 55% in size
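Chicken DT40 Tdp1-/- cells stably complemented with human TDP1 were seeded at 400 cells/well in medium containing 20 nM camptothecin, exposed to pin-transferred compounds, and grown at 37 °C for at least 48 hr. Viability was read as ATP luminescence.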
TDP1 inh = qHTS Assay for Inhibitors of Tyrosyl-DNA Phosphodiesterase (TDP1); 350,000 compounds, 0.28% hits; Potency, µM (highest dose often 130 µM), hits mostly inhibitors; AID 485290, 2010; recombinant TDP1, AlphaScreen DNA substrate cleavage; Tyrosyl-DNA phosphodiesterase 1 (Homo sapiens), Q9NUW8; note: nearly all actives have a fitted effect of over 40% in size
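Recombinant E. coli-expressed Tdp1 (1 nM) preincubated with compound 15 min at RT, then 5'-biotin/3'-phosphotyrosine-FITC DNA substrate (15 nM) added for 5 min. AlphaScreen beads (10 ug/ml) added, 10 min RT; tyrosine-FITC cleavage read as signal loss.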
PLK1 PBD block = qHTS for Inhibitors of PLK1-PDB (polo-like kinase 1 - polo-box domain): Primary Screen. Plk1 PBD binding of FITC phosphopeptide, fluorescence polarization. Potency, µM, most hits filed as inhibitors. 360,000 compounds, 2.8% hits; note: series mostly up to about 57 µM; nearly all actives have a fitted effect of over 65% in size
DT40 TDP1 no CPT = qHTS for Inhibitors of human tyrosyl-DNA phosphodiesterase 1 (TDP1): qHTS in cells in absence of CPT | DT40 Tdp1-/- hTDP1 cells, no CPT, ATP luminescence, 48 h | Potency, µM (top dose mostly 46.2 µM), actives largely listed as inhibitors | AID 686978, 2013 | 420,000 compounds, 15% hits; note: nearly all actives have a fitted effect of over 55% in size
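Growth kinetics read by CellTiter-Glo luminescence after ≥48 hr at 37 °C. Cells: DT40 Tdp1-/- stably carrying human TDP1, 400 per well, compound exposure in the absence of CPT (DMSO vehicle).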
VDR inh = Inhibitors of the vitamin D receptor (VDR): qHTS; Potency, µM, actives largely listed as inhibitors; Vitamin D3 receptor (Homo sapiens), P11473; VDR-SRC2-3 peptide fluorescence polarization, 2 h; 400,000 compounds, 0.93% hits
Target sequence (P11473 whole entry, looked up): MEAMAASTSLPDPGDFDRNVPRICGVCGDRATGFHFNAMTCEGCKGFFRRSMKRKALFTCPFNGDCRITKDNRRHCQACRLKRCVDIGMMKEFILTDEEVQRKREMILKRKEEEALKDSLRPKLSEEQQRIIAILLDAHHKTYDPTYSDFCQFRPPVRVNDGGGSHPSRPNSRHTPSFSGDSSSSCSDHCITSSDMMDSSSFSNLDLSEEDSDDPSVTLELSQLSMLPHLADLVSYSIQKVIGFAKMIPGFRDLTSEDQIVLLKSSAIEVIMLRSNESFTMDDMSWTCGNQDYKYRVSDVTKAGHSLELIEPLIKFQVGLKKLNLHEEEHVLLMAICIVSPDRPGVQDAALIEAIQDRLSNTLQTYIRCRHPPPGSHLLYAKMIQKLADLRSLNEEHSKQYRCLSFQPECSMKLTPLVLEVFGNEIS
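Two reagent solutions held at 4 deg C in the dark were dispensed, compounds pinned at 23 nl, and the mixture incubated 2 h at room temperature. Read-out: fluorescence polarization of VDR–SRC2-3 peptide binding.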
Numbers stand for hits; – = inactive; ? = inconclusive; · = no result shown. Calls come from the whole dose curve; as a rule, active = well fitted curve in the direction sought with a large enough effect; inconclusive = small, poorly fitted or top-dose-only effect, or another doubt; inactive = no such curve, though single readings can be large; an effect the other way counts as inactive or inconclusive.

SMILES | KAT2A inh | TDP1 cell CPT | TDP1 inh | PLK1 PBD block | DT40 TDP1 no CPT | VDR inh
Cc1ccc(-c2n[nH]c(=O)c3ccccc23)cc1S(=O)(=O)N(C)C | – | ? | – | – | ? | –
CC(=O)Oc1ccc(C2(c3ccc(OC(C)=O)cc3)Oc3ccccc3NC2=O)cc1 | · | ? | · | · | 19µM | ·
Cc1cccc(N2CCN(C(=O)CN3C(=O)NC4(CCCCCC4)C3=O)CC2)c1C | – | ? | – | – | 21µM | –
Oc1ccc2ccccc2c1/C=C/c1ccc2c(Br)cc(Br)c(O)c2n1 | · | 3.7µM | · | – | 5.2µM | –
Cc1ccc(/C=C2/C(=O)C3(C)CCC2C3(C)C)cc1 (stereo not drawn) | – | · | · | · | · | –
COc1cc(/C=C2/C(=O)NN(c3cccc(Cl)c3)C2=O)cc(OC)c1O | – | – | · | – | – | 79.4µM
CCCNC(=O)C1(C)CCCN(Cc2ccc(-c3ccccc3)cc2)C1 (stereo not drawn) | · | 6.5µM | · | – | 5.8µM | ·
NC(=S)N/N=C/c1c(O)ccc2ccccc12 | – | 11.6µM | – | – | ? | –
CCOc1ccc(/C=N/NC(=O)c2cc3c(OC)cc(OC)cc3[nH]2)cc1OC | ? | 13µM | · | – | 16.4µM | –
O=C(NCc1cccc(Cl)c1)c1ccc2nc[nH]c2c1 | – | – | – | – | – | –
O=S(=O)(c1ccc2c(c1)C(=NO)c1cc(S(=O)(=O)N3CCCCC3)ccc1-2)N1CCCCC1 | – | 4.1µM | · | – | 2.9µM | –
COC(=O)c1ccc(NC(=O)c2cc[n+]([O-])cc2)cc1 | – | – | · | – | ? | –
COc1ccc(-n2c(=O)c3c4c(sc3n(Cc3ccccc3Cl)c2=O)CCC4)c(OC)c1 | – | ? | – | · | 20.6µM | –
Cc1ccc(OCC(=O)NNC(=S)NC(=O)C2CC2)c(C)c1 | – | · | – | · | · | ·
Cc1cc(C)c2c(=O)n(CC(=O)Nc3cccc(Cl)c3C)sc2n1 | ? | 5.2µM | – | 2.7µM | 3.7µM | 18µM
CC1(C)C=C2C(=NN(c3ccccc3)C(N)=C2C#N)CO1 | – | 13µM | · | ? | ? | ?
COc1ccc(-c2cn(-c3ccc(C)cc3)c(S(=O)(=O)CC(=O)Nc3ccc(F)cc3)n2)cc1 | – | 16.4µM | – | · | 20.6µM | ?
O=C(NCC1CCCCC1)C1(CC2CC(c3ccc(Cl)cc3)=NO2)CCNCC1 (stereo not drawn) | – | 23.1µM | · | – | 18.4µM | –
O=C(Nc1ccc(Br)cc1)c1cc(-c2ccncc2)nc2ccccc12 | – | ? | – | – | 16µM | –
Clc1ccc(-n2cnnn2)cc1 | – | – | – | – | ? | –
CCOc1ccc(-c2cc3c(=O)n(Cc4nc(-c5ccc(OCC)c(OC)c5)oc4C)ccn3n2)cc1Cl | – | – | – | · | – | –
C=CC[C@@H](CC(=O)N[C@@H](CO)Cc1ccccc1)C(=O)N[C@@H](COC(=O)[C@H](CC=C)CC(=O)OC(C)(C)C)Cc1c[nH]c2ccccc12 | – | ? | – | – | 21µM | –
Cc1nn(-c2ccccc2)c2sc(C(=O)N3CCCCC3)cc12 | · | ? | – | – | ? | –
COc1ccccc1N(CC(=O)NCCSc1ccccc1)S(=O)(=O)c1ccc(C)cc1 | – | ? | · | · | 16.4µM | –
C/C(N=Nc1nc2ccccc2s1)=N\Nc1ccccc1O | – | 9.2µM | – | – | 2.59µM | –
